Some of the results follow. The true hit rate is not given.
Molecular target: furin, P09958
Experiment: furin cleavage Z-score vs untreated control; higher = more cleavage, active = 3.5 or more, inactive = 1 or less, 8 variable residues between constant flanks
Procedure, shortened: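 To give the cleavage Z-score, log read counts were set against furin-free reactions, lowess-adjusted and scaled by median absolute deviation. These counts came from PCR adapter-tagged, sequenced DNA released when purified furin cut 8-mer peptides fused to a cDNA oligonucleotide and held on magnetic beads by their N-terminus. Digests were 0.01 ml, 1:10 enzyme:substrate, in 50 mM HEPES pH 7.5 with CaCl2 and NaCl, for 7.5, 15 or 30 min.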

Chain of furin, P09958 (P09958 whole entry): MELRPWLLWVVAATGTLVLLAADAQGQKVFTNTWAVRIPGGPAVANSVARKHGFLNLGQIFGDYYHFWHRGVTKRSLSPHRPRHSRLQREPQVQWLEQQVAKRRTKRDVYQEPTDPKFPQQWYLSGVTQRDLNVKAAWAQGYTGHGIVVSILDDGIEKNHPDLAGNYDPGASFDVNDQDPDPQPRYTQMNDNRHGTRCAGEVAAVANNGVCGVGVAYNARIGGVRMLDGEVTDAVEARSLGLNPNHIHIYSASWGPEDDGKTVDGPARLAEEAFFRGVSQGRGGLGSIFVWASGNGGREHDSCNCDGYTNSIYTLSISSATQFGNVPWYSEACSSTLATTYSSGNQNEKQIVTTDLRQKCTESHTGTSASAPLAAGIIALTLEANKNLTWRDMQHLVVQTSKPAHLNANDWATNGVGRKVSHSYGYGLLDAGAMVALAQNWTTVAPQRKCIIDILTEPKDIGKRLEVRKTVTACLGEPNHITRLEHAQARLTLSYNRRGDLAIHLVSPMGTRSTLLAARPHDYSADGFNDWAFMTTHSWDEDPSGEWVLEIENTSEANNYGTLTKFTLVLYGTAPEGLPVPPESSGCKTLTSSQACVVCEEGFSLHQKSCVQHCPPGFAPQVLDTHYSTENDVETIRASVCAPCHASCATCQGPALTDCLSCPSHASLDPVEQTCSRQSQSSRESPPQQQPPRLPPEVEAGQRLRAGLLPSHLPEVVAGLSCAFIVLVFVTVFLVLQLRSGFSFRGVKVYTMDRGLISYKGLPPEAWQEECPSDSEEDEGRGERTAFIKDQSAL

| Sequence | furin cleavage Z-score (7.5 min) | furin cleavage Z-score (15 min) | furin cleavage Z-score (30 min) |
| --- | --- | --- | --- |
| CAMEECLQHLAGNASASA [HC24] | 0.426 (inactive) | 0.849 (inactive) | 1.01 |
| CAMEECIQHLAGNASASA [HC25] | 2.89 | 0.509 (inactive) | 1.63 |
| CARKKRPGGGAGNASASA [FS-2344] | 0.0138 (inactive) | 0.394 (inactive) | -0.0781 (inactive) |
| CARKKRTTSAAGNASASA [FS-2345] | 8.37 (active) | 8.69 (active) | 6.28 (active) |
| CARKKRIVTGAGNASASA [FS-2342] | 4.57 (active) | 4.97 (active) | 5.79 (active) |
| CARTYRWLSAAGNASASA [FS-2192] | -0.657 (inactive) | 1.48 | 0.201 (inactive) |
| CARKKRSTSAAGNASASA [FU2] | 12.7 (active) | 14.1 (active) | 8.12 (active) |
| CASSASQLSAAGNASASA [HC1261] | 0.811 (inactive) | -0.271 (inactive) | -1.07 (inactive) |
| CARKGKSSSAAGNASASA [FS-1725] | -1.17 (inactive) | -1.17 (inactive) | -0.784 (inactive) |
| CAMKKRDLSAAGNASASA [FS-2872] | 4.25 (active) | 5.63 (active) | 4.84 (active) |
| CASGKPAIIPAGNASASA [HC1005] | -1.38 (inactive) | -0.473 (inactive) | 0.121 (inactive) |
| CATTPCSCSWAGNASASA [HC1900] | -1.59 (inactive) | -2.52 (inactive) | -0.421 (inactive) |
| CARHTRSAEDAGNASASA [FS-2681] | 11.3 (active) | 11.4 (active) | 9.18 (active) |
| CARHTRSIFWAGNASASA [FS-2147] | 4.67 (active) | 4.45 (active) | 7.05 (active) |
| CAGHTVSGFVAGNASASA [HC357] | 1.57 | -0.476 (inactive) | -0.897 (inactive) |
| CARNTRSDEDAGNASASA [FS-3014] | -1.02 (inactive) | -0.114 (inactive) | -1.53 (inactive) |
| CARSIRDAEDAGNASASA [FS-2805] | 0.647 (inactive) | 0.756 (inactive) | 1.52 |
| CARIIRSSEDAGNASASA [FS-2950] | 3.85 (active) | 3.61 (active) | 5.54 (active) |
| CARGDRFSEDAGNASASA [FS-2931] | -1.45 (inactive) | -0.738 (inactive) | -1.76 (inactive) |
| CARHTRSYDYAGNASASA [FS-1897] | 1.79 | 2.03 | 4.9 (active) |
| CARGRRKDDYAGNASASA [FS-2417] | 0.188 (inactive) | -0.41 (inactive) | 0.301 (inactive) |
| CATTPCSGFWAGNASASA [HC1907] | -1.56 (inactive) | -0.535 (inactive) | -0.967 (inactive) |
| CARHTPVNSWAGNASASA [HC1571] | 1.44 | 0.608 (inactive) | 0.598 (inactive) |

| Sequence | furin cleavage Z-score (7.5 min) | furin cleavage Z-score (15 min) | furin cleavage Z-score (30 min) |
| --- | --- | --- | --- |
| CATRPCSGSWAGNASASA [HC1853] | -0.899 (inactive) | -0.615 (inactive) | -0.153 (inactive) |
| CADAHFLSQTAGNASASA [HC945] | 0.613 (inactive) | 1.42 | 0.711 (inactive) |
| CATTNCSGSWAGNASASA [HC1881] | -0.528 (inactive) | -0.292 (inactive) | 0.376 (inactive) |
| CAEEVVCCSMAGNASASA [HC2132] | 0.374 (inactive) | 0.297 (inactive) | -0.621 (inactive) |
| CAYHSVSHARAGNASASA [HC1651] | -1.35 (inactive) | -2.06 (inactive) | 0.0597 (inactive) |
| CAMEECSQHEAGNASASA [HC1772] | 1.5 | -1.3 (inactive) | 0.318 (inactive) |
| CAAGAHWGVLAGNASASA [HC335] | -0.197 (inactive) | -0.687 (inactive) | 0.539 (inactive) |
| CADMEVVTSTAGNASASA [HC2286] | 0.448 (inactive) | -0.986 (inactive) | 0.706 (inactive) |
| CATTPCSGSEAGNASASA [HC1932] | -1.03 (inactive) | -0.656 (inactive) | -0.208 (inactive) |
| CACNHRNRRRAGNASASA [FS-1624] | 5.53 (active) | 5.63 (active) | 6.25 (active) |
| CAKKSRLRRRAGNASASA [FS-1131] | 0.949 (inactive) | 0.557 (inactive) | 0.0179 (inactive) |
| CAFGRRLRRRAGNASASA [FS-1124] | 3.43 | 6.37 (active) | 4.4 (active) |
| CAPAHRHRRRAGNASASA [FS-1040] | 8.92 (active) | 11.7 (active) | 8.95 (active) |
| CAVRKRLRRRAGNASASA [FS-106] | 5.39 (active) | 6.32 (active) | 5.13 (active) |
| CASTPCSAHCAGNASASA [HC2580] | 0.205 (inactive) | 1.68 | 0.424 (inactive) |
| CAIEECSQHLAGNASASA [HC1664] | 0.463 (inactive) | 0.93 (inactive) | 0.504 (inactive) |
| CAEVVTSWWVAGNASASA [HC2208] | -0.678 (inactive) | 0.21 (inactive) | -0.507 (inactive) |
| CALIDRFKRWAGNASASA [FS-270] | 8.5 (active) | 9.49 (active) | 10.6 (active) |
| CALINTNGSWAGNASASA [HC367] | 1.08 | -2.18 (inactive) | 0.0661 (inactive) |
| CALCGRYKRWAGNASASA [FS-49] | 9.62 (active) | 12 (active) | 10.7 (active) |
| CAQHYRKKRWAGNASASA [FS-370] | 7.9 (active) | 8.78 (active) | 9.04 (active) |
| CAKIARHYRWAGNASASA [FS-1634] | 0.349 (inactive) | 0.374 (inactive) | 2.69 |

Source: the supplement of paper PMC3545927
